Screening data (PubChem BioAssay)
NPYLR7 agonist = activates Aedes aegypti NPYLR7 receptor. HEK293T NPYLR7/Galpha15, GCaMP6s calcium fluorescence. activation, % at 10 µM. 0.15% of 270,000 active; in the data active = activation above about 40%
mcGAS lum = inhibitors of mouse cGAS; 0.15% of 160,000 active; Q8C6L5; recombinant cGAS, Kinase-Glo ATP depletion luminescence; inhibition, % at 12.5 µM; AID 1259399
Target sequence (Q8C6L5 whole entry, looked up): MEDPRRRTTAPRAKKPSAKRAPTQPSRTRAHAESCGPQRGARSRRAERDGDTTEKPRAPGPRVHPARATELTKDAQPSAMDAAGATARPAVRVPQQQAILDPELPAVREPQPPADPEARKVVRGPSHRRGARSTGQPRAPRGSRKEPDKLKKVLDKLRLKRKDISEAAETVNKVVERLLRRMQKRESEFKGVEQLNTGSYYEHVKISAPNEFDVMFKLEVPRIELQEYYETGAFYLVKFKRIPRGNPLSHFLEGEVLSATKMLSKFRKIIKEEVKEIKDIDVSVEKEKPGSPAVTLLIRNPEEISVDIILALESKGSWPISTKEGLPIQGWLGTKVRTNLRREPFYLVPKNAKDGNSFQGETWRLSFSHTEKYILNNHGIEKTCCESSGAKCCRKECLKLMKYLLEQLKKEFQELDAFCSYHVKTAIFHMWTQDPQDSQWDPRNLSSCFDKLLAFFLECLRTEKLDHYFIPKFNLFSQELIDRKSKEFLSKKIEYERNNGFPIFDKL
hcGAS lum = inhibitors of human cGAS; Q8N884; recombinant h-cGAS, ATP depletion, Kinase-Glo luminescence; inhibition, % at 12.5 µM; 0.081% of 290,000 active; AID 1259398
Large screens that a line does not name were inactive; ! = not confirmed by another sample. Sampled rows, rich in hits. Any-hit rate of the full collection: about 0.24%. Rule as the data show it, unless noted: active = inhibition above about 40%; inactive = the rest.

Cn1c(=O)c2cc(C(=O)NC(C)(C)C)n(Cc3ccccc3)c2n(C)c1=O	none
Cc1ccc(C(=O)Nc2ccc(S(=O)(=O)O)c3cc(S(=O)(=O)O)cc(S(=O)(=O)O)c23)cc1NC(=O)c1cccc(NC(=O)Nc2cccc(C(=O)Nc3cc(C(=O)Nc4ccc(S(=O)(=O)O)c5cc(S(=O)(=O)O)cc(S(=O)(=O)O)c45)ccc3C)c2)c1	mcGAS lum 80, hcGAS lum 80
CC(=O)C1=C(c2ccc(Cl)cc2)N(C(C)=O)n2c(nnc2-c2ccc(Cl)cc2)S1	none (no result: mcGAS lum)
CCN(CC)C(=O)Oc1ccc2c(ccn2Cc2cc(Br)cc(Br)c2)c1-c1ccc(C#N)cc1	none
CC(C(=O)O)N1C(=O)/C(=C\c2ccc(O)cc2)SC1=S (centres undefined)	NPYLR7 agonist 62
Cc1cc(O)c(CN2CCN(C)CC2)c2c1C(=O)/C(=C/c1cc3cc(Br)ccc3o1)O2	none
N#Cc1cc2c(cc1NS(=O)(=O)c1ccc(-c3ccccc3)cc1)OCO2	none (no result: mcGAS lum)
O=C(CSc1nc(=O)n(CCCO)c2c1CCCC2)N1CCCc2ccccc21	none
O=C(O)c1cc(Br)c2ccccc2c1O	mcGAS lum 68
CC(=O)C1=NN(c2ccccc2)C2C(=O)N(c3ccc(Br)cc3)C(=O)C12 (centres undefined)	none
CCCC(=O)NC(N)=Nc1nc(C)c2cc(C)ccc2n1	none
Cc1cc(C)c(S(=O)(=O)n2cccn2)cc1C	none
Cc1cc2nc3c(=O)[nH]c(=O)nc-3n(C)c2cc1C=O	none (no result: mcGAS lum)
Cc1nc(CN2CCN(C(=O)c3cc4c(s3)-c3ccccc3CC4)CC2)cs1	none (no result: mcGAS lum)
Cc1sc2nc(CCN)nc(N3C[C@H]4CC[C@H]3C4)c2c1C	none (no result: mcGAS lum)
CCCCC(=O)Nc1sc2c(c1-c1nc3ccccc3s1)CCN(C(C)=O)C2	none (no result: mcGAS lum)
O=C(c1nccc2ccccc12)N1CCN(CC2CCCC2)CC1	NPYLR7 agonist 126 (no result: mcGAS lum)
CCN1CCc2c(sc(NC(=O)C3=COCCO3)c2-c2nc3ccccc3s2)C1	NPYLR7 agonist 60 (no result: mcGAS lum)
CCCCCCCCCCCCCCCC(=O)NCCO	none
CCCCN(CC(=O)N(CCc1ccc(OC)c(OC)c1)Cc1ccc(C)s1)C(=O)NC1CCCCC1	none
CC(C)N1C(=O)C(=Cc2ccc(O)cc2)SC1=S	none
COc1cc(OC)cc(-c2noc(Cn3ccn4nc(-c5ccc(C)cc5)cc4c3=O)n2)c1	none
COC(=O)C1=C(C)NC(=O)NC1c1ccccc1[N+](=O)[O-] (centres undefined)	none
CC1CN(c2ccc(Br)cc2)c2nc3c(c(=O)[nH]c(=O)n3C)n2C1 (centres undefined)	none (no result: NPYLR7 agonist)
C(=Cc1ccccc1)C=NNc1ncnc2ccccc12	NPYLR7 agonist 161 (no result: mcGAS lum)
COCc1cc(C)nc(OCC(=O)N/N=C\c2cc(Br)c(O)c(Br)c2)c1C#N	none
COc1cc(Br)c(OC)c(C(=O)O)c1	none (no result: mcGAS lum)
N#Cc1cccc(C(=O)N2CCN(C(c3ccccc3)c3ccc(Br)cc3)CC2)c1 (centres undefined)	NPYLR7 agonist 42.1
COc1cc2oc(=O)c3c4c(cc5ccc(c1CCN(C)C)c2c53)OCO4	mcGAS lum 52, hcGAS lum 44
Cc1nnc(SCCC(=O)N[C@H]2C[C@H]3CN(C)CCN3C2)s1	none (no result: NPYLR7 agonist)
O=C(CN1CCOCC1)N1N=C(c2ccc(Br)cc2)CC1c1nc2ccccc2[nH]1 (centres undefined)	none
Cc1cc(O)c(CN2CCCC2)c2c1C(=O)/C(=C/c1cc3ccccc3o1)O2	NPYLR7 agonist 57
O=C(NCCc1ccccc1)N(C1CCOCC1)C1CCN(CC2CCCCC2)CC1	none (no result: NPYLR7 agonist)
O=C1/C(=C/c2cc3cc(Br)ccc3o2)Oc2c1ccc(O)c2CN1CCN(CCO)CC1	NPYLR7 agonist 72
COc1ccc(/C=C2\SC(=S)N(C(C)C(=O)O)C2=O)cc1OC (centres undefined)	none
COc1ccc(C(=O)C=Cc2cc(OC)c(O)c(OC)c2)cc1F	NPYLR7 agonist 64.2
NC(Cc1ccc(Cl)cc1)C(=O)O (centres undefined)	none
CN(c1ccccc1)S(=O)(=O)c1cccc(NS(=O)(=O)c2cc(Cl)ccc2Cl)c1	none (no result: mcGAS lum)
Nc1ccc(Oc2ccc([N+](=O)[O-])cc2)cc1	none (no result: mcGAS lum)
O=C(O)c1cc(O)c2c(O)c3c(O[C@H]4O[C@H](CO)[C@@H](O)[C@H](O)[C@H]4O)cccc3c(-c3c4cc(C(=O)O)cc(O)c4c(O)c4c(O[C@H]5O[C@H](CO)[C@@H](O)[C@H](O)[C@H]5O)cccc34)c2c1	hcGAS lum 42.4! (no result: mcGAS lum)
O=C(O)CCN1C(=O)/C(=C/c2ccc(O)cc2)SC1=S	NPYLR7 agonist 92
O=C(O)c1c[nH]c2cc(C(F)(F)F)ccc2c1=O	none
CC(C)(C(N)=O)/[N+]([O-])=C\c1ccccc1	none (no result: mcGAS lum)
COc1ccc(S(=O)(=O)NCC2CCCN(C(=O)CSc3ccccc3)C2)cc1 (centres undefined)	NPYLR7 agonist 49.7!
CNc1cc(-c2ccc(CN)cn2)c2cc[nH]c2n1	none
Cc1cc2nc3c(=O)[nH]c(=O)nc-3n(CC(O)C(O)C(O)CO)c2cc1C (centres undefined)	NPYLR7 agonist 172.5 (no result: mcGAS lum)
CN1CCC(=C2c3ccccc3C=Cc3ccccc32)CC1	none
